Shown are actives, neighbours in structure and some others; about 6.7% of the full set was active somewhere.
C diff growth: C. difficile growth inhibition. growth activity, negative = inhibition, % at 16 µg/mL (by protocol). 86,000 tested, 0.25% active. AID 1259249. Clostridium difficile clinical isolate growth, OD600, 24 h; active compounds read low;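 active = mean growth activity at or below -80% and every replicate also at or below -80%; inconclusive = mean at or below -80% but some replicate above -80%; inactive = mean growth activity above -80%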;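 also: 0% = DMSO wells and -100% = levofloxacin 16 µg/mL wells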
Pf Dd2 growth: blocks growth of Plasmodium falciparum Dd2 parasites. P. falciparum Dd2 growth, SYBR Green, 72 h; active compounds read low. activity change, % at 10 µM. AID 1159554. 94,000 tested, 2.3% active; in the data active = activity change below about -80%; inconclusive = no clear call, values can overlap the other calls
T cruzi growth: blocks T. cruzi growth in NIH3T3 culture; 77,000 tested, 5.9% active; AID 624255; T. cruzi beta-gal in NIH3T3, GalScreen luminescence, 90 h; inhibition, % at 8.34 µM;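 active = mean inhibition above about 93%, with at least 55% of replicates each passing it, limit read from the data, passing the limit was not always enough; inconclusive = only one of those two conditions holds; inactive = neither condition holds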
* marks the source's active call; other numbers are inactive results; ? = inconclusive; / = not tested or not shown; ! = not confirmed by another sample.

SMILES	C diff growth	Pf Dd2 growth	T cruzi growth
O=C(Nc1ccc(F)cc1)N1CCCCN2[C@@H](CO)[C@@H](c3ccc(-c4cccc(F)c4)cc3)[C@@H]2C1	-99*	-53	51
CC(C)C#Cc1ccc([C@@H]2[C@@H](CO)N3CCCCN(C(=O)NC(C)C)C[C@H]23)cc1	-13	19	92
Cc1ccccc1-c1ccc([C@H]2[C@H](CO)N3CCCCN(C(=O)Nc4ccccc4)C[C@@H]23)cc1	20	2	94
C[C@H](NC(=O)C[C@H]1C[C@@H]2c3cc(NC(=O)Nc4ccc(C(F)(F)F)cc4)ccc3O[C@@H]2[C@@H](CO)O1)c1ccccc1	7	-16	20
COc1ccc(C#Cc2ccc([C@H]3[C@H](CO)N4CCCCN(C(=O)Nc5cccc(F)c5)C[C@@H]34)cc2)cc1	-79	-64	72
C[C@H](CO)N1C[C@H](C)[C@@H](CN(C)Cc2ccc(C(=O)Nc3ccccc3N)cc2)Oc2ccc(NC(=O)Cc3ccccc3)cc2CC1=O	1	-83*	/
C[C@@H]1CCCCO[C@@H](CN(C)Cc2ccc(C(=O)Nc3ccccc3N)cc2)[C@@H](C)CN([C@H](C)CO)C(=O)c2cc(NC(=O)Cc3ccccc3)ccc2O1	2	-84*	/
C[C@@H]1CN([C@@H](C)CO)C(=O)c2cc(NS(=O)(=O)c3ccccc3)ccc2O[C@@H](C)CCCCO[C@@H]1CN(C)S(=O)(=O)c1ccc(Cl)cc1	4	-85*	/
O=C(c1cccnc1)N1CC(=O)N2[C@H](C1)[C@@H](c1ccc(-c3cccnc3)cc1)[C@@H]2CO	-6	-87*	/
C[C@@H]1CN([C@@H](C)CO)C(=O)c2cc(NC(=O)NC3CCCCC3)ccc2O[C@@H](C)CCCCO[C@@H]1CN(C)S(=O)(=O)c1cccs1	-1	-89*	50
C[C@@H]1CCCCO[C@H](CN(C)C(=O)Nc2ccc(F)cc2)[C@H](C)CN([C@H](C)CO)C(=O)c2cc(NC(=O)Nc3ccc(C(F)(F)F)cc3)ccc2O1	4	-77	93
COc1cccc(-c2ccc3c(c2)[C@@H]2[C@@H](CCN2S(=O)(=O)c2ccccc2C)[C@@H](CO)N3)c1	7	-49	62
C[C@@H]1CCCCO[C@@H](CN(C)C(=O)C2CCCCC2)[C@@H](C)CN([C@@H](C)CO)C(=O)c2cc(NC(=O)c3ccccc3)ccc2O1	2	-74	42
N#C[C@@H]1[C@H](c2ccc(C3=CCCCC3)cc2)[C@@H](CO)N1C(=O)NC1CCCCC1	4	37	92
C[C@@H]1CN([C@@H](C)CO)C(=O)c2cc(NC(=O)NC3CCCCC3)ccc2O[C@@H](C)CCCCO[C@H]1CN(C)C(=O)Cc1ccccc1	-3	-11	2
C[C@@H]1CCCCO[C@H](CN(C)S(=O)(=O)c2ccccc2)[C@H](C)CN([C@@H](C)CO)C(=O)c2cc(NC(=O)C3CCCCC3)ccc2O1	-3	-73	38
COc1ccc2c3c(n(C)c2c1)[C@@H](CO)N(CC1CC1)CC31CN(S(=O)(=O)c2cccs2)C1	4	-52	/
O=C(Nc1ccc(C(F)(F)F)cc1)N1[C@@H]2CNC[C@H]1C2c1ccc(-c2ccc(F)cc2)cc1 (stereo partly drawn)	-99*	25	/
O=C(Cc1ccccc1)N1CC(=O)N2[C@H](CO)[C@H](c3ccc(C#CCc4ccccc4)cc3)[C@H]2C1	-15	-89*	/
COc1ccc(CN2C[C@@H](C)[C@H](OC)CN(C)C(=O)c3ccc(NC(=O)c4nc5ccccc5s4)cc3OC[C@H]2C)cc1	9	-88*	91
O=C(Nc1ccc(C(F)(F)F)cc1)N[C@@H]1CC[C@H](CCn2cc(C3(O)CCCC3)nn2)O[C@@H]1CO	5	-65	86
O=C(C[C@@H]1C=C[C@H](NC(=O)C2CC2)[C@@H](CO)O1)Nc1nccs1	/	-14	-21
C[C@@H]1CCCCO[C@@H](CN(C)C(=O)C2CCCCC2)[C@@H](C)CN([C@H](C)CO)C(=O)c2cc(NC(=O)Nc3ccccc3)ccc2O1	7	-55	67
CNC[C@@H]1Oc2ncc(C#CC3CCCC3)cc2C(=O)N([C@@H](C)CO)C[C@@H]1C	4	-31	96
C[C@H](CO)N1C[C@H](C)[C@H](CN(C)Cc2ccc(C(=O)Nc3ccccc3N)cc2)Oc2ccc(NS(=O)(=O)c3ccccc3)cc2CC1=O	-11	-85*	56
SMILES	C diff growth	Pf Dd2 growth	T cruzi growth
CC(C)NC(=O)Nc1ccc2c(c1)C(=O)N([C@@H](C)CO)C[C@@H](C)[C@@H](CN(C)Cc1ccc3c(c1)OCO3)OCCCC[C@@H](C)O2	-6	-20	77
CCNC(=O)[C@@H]1[C@@H](CO)[C@@H]2Cn3c(ccc(-c4cccnc4)c3=O)[C@@H]2N1Cc1ccc2c(c1)OCO2	0	-1	14
CC(C)NC(=O)Nc1ccc2c(c1)C(=O)N([C@H](C)CO)C[C@@H](C)[C@H](CN(C)S(=O)(=O)c1ccc(Cl)cc1)OCCCC[C@@H](C)O2	10	-76	72
Cn1cnc(CCNC(=O)C[C@H]2CC[C@H]3[C@@H](COC[C@H](O)CN3C(=O)Nc3ccc(Cl)cc3)O2)c1	/	1	44
C[C@@H]1CN([C@@H](C)CO)C(=O)c2cc(N(C)C)ccc2O[C@@H]1CN(C)Cc1ccc(Cl)c(Cl)c1	12	-13	75
Cc1ccc(-c2cnc3c(c2)C(=O)N([C@H](C)CO)C[C@@H](C)[C@H](CN(C)CC2CCCCC2)O3)cc1	0	-65	35
C[C@@H]1CN([C@H](C)CO)C(=O)c2cc(C#CCc3ccccc3)cnc2O[C@H]1CN(C)CC1CCCC1	8	-94*	92
COc1ccc(NC(=O)Nc2ccc3c(c2)CC(=O)N([C@@H](C)CO)C[C@@H](C)[C@H](CN(C)S(=O)(=O)c2c(C)noc2C)O3)cc1	-6	14	20
C[C@H]1CN([C@@H](C)CO)C(=O)c2cc(NC(=O)c3ccncc3)ccc2O[C@@H]1CN(C)Cc1ccc(C(=O)Nc2ccccc2N)cc1	5	-86*	/
C[C@@H]1CN([C@H](C)CO)C(=O)c2cc(C#CCN(C)C)cnc2O[C@H]1CN(C)Cc1cccc(C(=O)O)c1	-2	6	/
C[C@@H]1CN([C@@H](C)CO)C(=O)Cc2cc(NC(=O)Nc3ccccc3)ccc2O[C@@H]1CN(C)C(=O)Nc1cccc2ccccc12	-9	-22	23
CN1C(=O)c2cc(NC(=O)c3cccc(F)c3)ccc2OC[C@H]2O[C@H](CC(=O)N3CCc4ccccc4C3)CC[C@@H]21	-2	1	42
COc1ccc(NC(=O)N(C)C[C@@H]2OCCCC[C@H](C)Oc3ccc(N(C)C)cc3C(=O)N([C@H](C)CO)C[C@H]2C)cc1	-2	-57	33
O=C(Nc1ccc(C(F)(F)F)cc1)N1C[C@@H]2N[C@H](C1)C2c1ccc(-c2ccccc2)cc1 (stereo partly drawn)	-98*	3	/
C[C@@H]1CN([C@H](C)CO)C(=O)Cc2cc(NC(=O)Nc3ccc(F)cc3)ccc2O[C@H]1CN(C)CC1CC1	0	10	-4
O=S(=O)(c1ccc(F)cc1)N1C[C@@H]2N[C@H](C1)C2c1ccc(-c2ccc(F)cc2)cc1 (stereo partly drawn)	9	-88*!	/

Screening data (PubChem)
